Assay results as given in PMC5540273 (PLoS ONE, 2017).

Legend:
Settings in all cases: concentration: 1 μM,replicates: in singlicate; n = 1
AAK1 = tested on: AAK1
ABL1-nonphosphorylated = tested on: ABL1-nonphosphorylated
ABL1-phosphorylated = tested on: ABL1-phosphorylated
ABL2 = tested on: ABL2
ACVR1B = tested on: ACVR1B
ACVR1 = tested on: ACVR1
ACVR2A = tested on: ACVR2A
ACVR2B = tested on: ACVR2B
ACVRL1 = tested on: ACVRL1
ADCK3 = tested on: T1, ADCK3
T1 construct: gene CABC1

ADCK4 = tested on: ADCK4
AKT1 = tested on: AKT1
AKT2 = tested on: AKT2
AKT3 = tested on: AKT3
ALK = tested on: ALK
AMPK-alpha1 = tested on: T2, AMPK-alpha1
T2 construct: gene PRKAA1

AMPK-alpha2 = tested on: T3, AMPK-alpha2
T3 construct: gene PRKAA2

ANKK1 = tested on: ANKK1
ARK5 = tested on: T4, ARK5
T4 construct: gene NUAK1

ASK1 = tested on: T5, ASK1
T5 construct: gene MAP3K5
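Further: KINOMEscan kinase panel screen.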

Structure (SMILES)	%Inh (AAK1) [%]	%Inh (ABL1-nonphosphorylated) [%]	%Inh (ABL1-phosphorylated) [%]	%Inh (ABL2) [%]	%Inh (ACVR1B) [%]	%Inh (ACVR1) [%]	%Inh (ACVR2A) [%]	%Inh (ACVR2B) [%]	%Inh (ACVRL1) [%]	%Inh (ADCK3) [%]	%Inh (ADCK4) [%]	%Inh (AKT1) [%]	%Inh (AKT2) [%]	%Inh (AKT3) [%]	%Inh (ALK) [%]	%Inh (AMPK-alpha1) [%]	%Inh (AMPK-alpha2) [%]	%Inh (ANKK1) [%]	%Inh (ARK5) [%]	%Inh (ASK1) [%]
CCN1CCN(CCCC(=O)Nc2n[nH]c3nc(-c4ccc(O)cc4)c(Br)cc23)CC1 [SB-731579]	0	64	31	100	0	78	0	2	63	0	16	0	0	0	0	0	0	0	5	0
NC(=O)Nc1sc(-c2ccc(F)cc2)cc1C(N)=O [GW789449]	60	49	0	3	5	0	31	28	0	5	7	0	0	0	52	25	15	86	0	26
COc1cc2c(Nc3ccc(NC(=O)c4ccccc4)cc3)ncnc2cc1OCCCN1CCOCC1 [GSK301329]	0	16	0	20	0	0	0	0	0	10	0	0	0	0	9	0	0	17	28	0
N#Cc1cccc(C(=O)NC2CCN(c3ccnc(Nc4ccc(F)cc4)n3)C2)c1 (stereo not shown) [GSK1379708]	0	0	0	4	0	31	0	0	0	0	20	0	0	0	26	16	0	0	0	0
CNC(=O)c1ccccc1Nc1nc(Nc2cccc(CS(C)(=O)=O)c2)ncc1C.O=CO [GSK1520489]	85	99.9	99.9	99.4	71	76	7	54	2	0	33	0	0	0	95.1	96.4	97.9	39	99.1	0
C[C@@H]1CNc2c(sc3ccc4nc(-c5ccncc5)ccc4c23)C(=O)N1	49	38	11	0	0	0	1	30	10	0	0	0	18	22	33	20	0	0	0	90
CN1CCN(CCNc2nc3cc(Oc4ccc(NC(=O)Nc5cc(C(F)(F)F)ccc5F)cc4)ccc3[nH]2)CC1.Cl.Cl [GW768504]	0	51	23	0	0	0	0	0	0	0	22	4	0	0	0	9	11	0	29	0
Nc1nccc(-c2ccc3c(N)n[nH]c3c2)n1 [GSK1034945]	65	0	0	9	0	0	0	44	0	1	33	0	10	0	20	0	0	31	0	0
COc1cccc(OC)c1C(=O)Nc1cccc(-c2nn3ccccc3c2-c2ccnc(Nc3cccc(F)c3)n2)c1 [GSK361065]	0	28	18	100	15	17	7	27	7	0	0	4	0	0	0	25	4	93.2	0	22
Cc1cccc2c(-c3ccncc3)c(-c3ccc(F)cc3)nn12.Cl [GW461487]	14	0	0	5	18	9	0	11	0	18	28	0	2	0	7	17	0	24	11	1
CN(c1cccc(CNc2nc(Nc3ccc4c(c3)CC(=O)N4)ncc2C(F)(F)F)c1)S(C)(=O)=O	51	46	3	16	0	0	0	0	0	0	29	0	0	0	41	26	5	0	99.3	0
CCNCC(Cc1ccccc1)NC(=O)c1cc(Br)c(-c2ccnc3[nH]ccc23)s1.Cl.Cl (stereo not shown) [GSK1383280]	39	15	14	19	0	0	0	2	0	12	89	93.7	81	88	42	49	45	8	60	0
Cn1ccc2ncnc(Oc3ccc(NC(=O)Nc4ccnc(C(F)(F)F)c4)c(Cl)c3)c21	18	68	10	5	0	11	4	13	63	0	4	7	0	0	0	0	0	0	2	0
C[C@@H]1CNc2c(sc3ccc4nc(-c5ccc(O)cc5)ccc4c23)C(=O)N1	29	48	10	3	22	11	8	52	45	0	10	0	0	0	16	30	0	0	0	91
CN1CCN(CCCNc2nccc(-c3c(-c4ccc(F)cc4)nn4cc(C(N)=O)ccc34)n2)CC1 [GW622475]	33	10	0	17	94.9	90.6	19	45	77	96.7	100	0	12	0	26	18	11	29	19	0
O=C(Nc1ccc(Oc2ccc3nc(NC(=O)C4CC4)cn3n2)c(F)c1)c1cccn(-c2ccccc2)c1=O	0	99.9	88	62	0	19	28	31	1	16	0	18	13	30	0	0	3	0	0	3

Structure (SMILES)	%Inh (AAK1) [%]	%Inh (ABL1-nonphosphorylated) [%]	%Inh (ABL1-phosphorylated) [%]	%Inh (ABL2) [%]	%Inh (ACVR1B) [%]	%Inh (ACVR1) [%]	%Inh (ACVR2A) [%]	%Inh (ACVR2B) [%]	%Inh (ACVRL1) [%]	%Inh (ADCK3) [%]	%Inh (ADCK4) [%]	%Inh (AKT1) [%]	%Inh (AKT2) [%]	%Inh (AKT3) [%]	%Inh (ALK) [%]	%Inh (AMPK-alpha1) [%]	%Inh (AMPK-alpha2) [%]	%Inh (ANKK1) [%]	%Inh (ARK5) [%]	%Inh (ASK1) [%]
COc1cccc(CNC(=O)NC2CCN(c3ccnc(Nc4cc(OC)c(OC)c(OC)c4)n3)C2)c1 (stereo not shown) [GSK1379765]	54	0	0	20	0	0	0	14	0	24	92.3	0	17	0	72	0	2	42	45	7
O=C1NCCc2[nH]c(-c3ccncc3)cc21	77	31	0	0	40	14	40	70	19	33	0	0	0	0	0	6	0	10	0	40
CS(=O)(=O)c1cccc(CNc2nc(Nc3ccc4c(c3)[C@@H]3C[C@@H]4CNC3=O)ncc2C(F)(F)F)c1	92.6	97.9	93.2	66	0	0	0	0	0	0	0	0	0	0	0	37	28	22	94.6	0
CSc1nccc(-c2c(-c3ccc(F)cc3)ncn2CCCN2CCOCC2)n1.Cl [SB-217146]	0	35	31	0	0	0	0	0	0	0	25	14	0	0	0	0	0	1	0	0
Cn1ccc2ncnc(Oc3ccc(NC(=O)Nc4cnn(C(C)(C)C)c4)c(Cl)c3)c21	3	87	39	11	2	0	0	0	17	0	0	0	8	13	0	19	20	0	19	2
CC(C)S(=O)(=O)N1CCN(Cc2ccc3c(c2)nc(NC(=O)c2ccsc2)n3C[C@H](O)c2ccccc2)CC1 [GW635815]	38	0	2	22	15	0	0	0	0	0	27	0	16	0	68	0	2	19	60	17
C[C@@H](Oc1cc(-n2cnc3ccc(-c4ccncc4)cc32)sc1C(N)=O)c1ccccc1Cl [GSK483724]	60	0	0	21	0	32	0	0	0	52	76	41	22	0	20	8	12	17	0	10
CC(C(=O)NC1CCN(c2ccnc(Nc3ccc(F)cc3)n2)C1)c1ccc(Cl)cc1 (stereo not shown) [GSK1379713]	14	0	0	9	0	0	0	0	0	0	13	0	0	0	5	10	0	4	0	0
CN(c1ccccc1CNc1nc(Nc2ccc3c(c2)CC(=O)N3)ncc1C(F)(F)F)S(C)(=O)=O	10	25	7	5	28	0	0	0	0	0	0	0	0	0	92.4	74	70	0	92.1	0
Cn1ccc2ncnc(Oc3ccc(NC(=O)Nc4cncc(C(F)(F)F)c4)c(Cl)c3)c21	0	92.7	35	27	0	0	0	0	0	2	0	6	13	0	0	0	0	0	0	0
Cc1ccc2c(-c3ccnc(Nc4ccc(C(F)(F)F)cc4)n3)cnn2n1 [GW819776]	12	36	28	1	11	0	0	0	0	5	35	0	0	0	0	11	8	0	0	0
O=C(Nc1cccc(Oc2ccc3nccn3n2)c1)Nc1cccc(C(F)(F)F)c1	0	98.2	15	71	0	0	22	9	0	0	0	0	0	7	14	0	0	0	8	0
c1ccc(Oc2ccc(Nc3ccnc4ccc(-c5ccccn5)cc34)cc2)cc1 [GW407034]	13	0	0	17	0	5	6	13	0	12	19	0	17	0	28	10	0	0	26	4
Cl.c1ccc(Oc2ccc(Nc3ccnc4cc(-c5ccc(CN6CCNCC6)o5)ccc34)cc2)nc1 [GW567142]	2	99.7	84	42	0	0	0	41	0	0	18	0	0	0	15	0	0	0	12	0
Cc1ccc(Nc2ccnc(Nc3ccc4c(c3)CS(=O)(=O)C4)n2)cc1O.Cl [GW579362]	80	99.3	99.8	99.3	84	99.5	72	95.6	85	8	100	0	0	0	51	10	17	44	25	0
CCOC(=O)N1CCC(n2cnc(-c3ccc(F)cc3)c2-c2ccnc(N)n2)CC1 [SB-219952]	0	60	2	0	33	28	0	0	10	15	20	7	0	24	0	99.8	4	0	0	0
